Measurements published in PubChem BioAssay AID1345083 (National Center for Advancing Translational Sciences (NCATS), 2018).
Screen size: about 94,000 compounds; about 6,200 (6.6%) were called active. About 31% were inconclusive and are not listed. The sample holds actives, similar compounds and a random draw of the others, so the mix is not that of the screen. Calls follow the shape of the dose curve; as a rule, active = well fitted inhibition curve with a large enough effect; inconclusive = small, poorly fitted or top-dose-only effect; inactive = flat fitted curve, though single readings scatter.

Assay: Cytotoxic Profiling in HEK 293 Cell Line of Diverse Libraries Using Quantitative High-Throughput Screening; also: nearly all actives have a fitted effect of over 60% in size
Details: HEK 293 viability, ATP luminescence (CellTiter-Glo), 48-72 h; series mostly up to 115 µM; activity change, negative = cytotoxicity: at the top concentration
Source text: Cell-based phenotypic screening is a commonly used approach to discover biological pathways, novel drug targets, chemical probes and high-quality hit-to-lead molecules. Many hits identified from high-throughput screening campaign are ruled out through a series of follow-up potency, selectivity/specificity, and cytotoxicity assays. Prioritization of molecules with little or no cytotoxicity for a more in-depth downstream evaluation influence the future direction of projects, so cytotoxicity profiling of the screening libraries at early stage is essential for increasing the likelihood of candidate success. In this study, we analyzed results from a cell-based cytotoxicity screening campaign, comprising nearly 10,000 compounds in NCATS annotated libraries, and over 100,000 compounds in a diversity library, evaluated in four normal cell lines (HEK 293, NIH 3T3, CRL-7250 and HaCat) and a cancer cell line (KB 3-1, a HeLa subline) with overall screening outcomes, hit rates, pan-activity and selectivity. For the annotated library, we also examined the primary targets and mechanistic pathways regularly associated with cell death. To our knowledge, this is the first study to use high-throughput screening to profile large libraries for cytotoxicity assessment in both normal and cancer cell lines. In summary, the results generated here constitutes a valuable resource for the scientific community and provides insight on identifying cytotoxic compounds with particular mechanisms of action, and prioritizing compounds with suitable cytotoxicity profile for further evaluation.
HEK 293 cells were seeded into white 1536-well plates using a Multidrop Combi peristaltic dispenser (ThermoFisher, Waltham, MA) at a density of 250 cells/well in 5 uL of medium respectively. A pintool (Kalypsys) was used to transfer 23 nL of compound solution to the 1536-well assay plates. After 48 or 72 hr incubation at 37 degree Celsius, 5% CO2 and 95% humidity, 2.5 uL of CellTiter-Glo (Promega) was dispensed into each well using a dispenser (Aspect Automation, St. Paul, MN) with solenoid valves (Lee Valves, Westbrook CT). Plates were left at room temperature for 10 min before imaging the ATP-coupled luminescence using a ViewLux microplate imager (PerkinElmer, Waltham, MA).
% is scaled to controls: 0 for no effect and ±100 for the full control effect; potency is read from the fitted curve at half-maximal effect.

Row | Structure (SMILES) | activity change, negative = cytotoxicity | Potency | outcome
1 | C=CCN(C)c1nc(C)nc2c1CCN(C(=O)N1CCOCC1)CC2 | 2.16% (inactive) | – | –
2 | Cc1cccc(-c2cccc(CN3CCC(NC(=O)Nc4ccccc4)CC3)c2)c1 | – | 22.4 µM (active) | –
3 | O=C(Nc1ccc([C@H]2OCC(=O)N(C3CCOCC3)[C@@H]2CO)cc1)c1ccc(F)c(Cl)c1 | -13% (inactive) | – | –
4 | Cc1nccn1CC(=O)NCC1CCN(c2cc(-c3ccccc3)[nH]n2)CC1 | – | – | inactive
5 | CN1C[C@@H](NC(=O)c2cnccn2)C[C@H]1c1nc(-c2ccc3c(c2)OCO3)no1 | -7.22% [at 172 µM] (inactive) | – | –
6 | CCc1nc2c(c(-c3ccc(OC)cc3)n1)CCN(CC1CCCCC1)CC2 | -20.6% (inactive) | – | –
7 | Cc1cnc(C2CCC2)n1CC1CCN(C(=O)c2ccncc2)C1 (configuration not stated) | 0.823% (inactive) | – | –
8 | O=C(c1cccnc1)N1CCC(Nc2cccnc2)C1 (configuration not stated) | 3.04% (inactive) | – | –
9 | CCCNC(=O)N1CCCC1c1nc(C2CCOCC2)no1 (configuration not stated) | -1.86% (inactive) | – | –
10 | COc1ccccc1N1CCCc2ncc(C(=O)N3CCCC[C@@H]3c3ccccc3)cc21 | – | 89.1 µM (active) | –
11 | CN1[C@@H](CCC(=O)N2CCN(c3ccccn3)CC2)CNC(=O)[C@@H]2[C@H]1CCN2Cc1csnn1 | 1.42% (inactive) | – | –
12 | Cc1noc(C)c1[S+](=O)([O-])N1CCn2c(nnc2-c2ccccc2)C1 | -23.3% (inactive) | – | –
13 | COc1ccc(CN2C=C(C(=O)OCc3nc(C)no3)C(C)=NS2(=O)=O)cc1 | -6.25% (inactive) | – | –
14 | CN1c2cc(C(=O)N3CCC(C(N)=O)CC3)ccc2C(=O)N2CCCCC21 (configuration not stated) | 4.63% (inactive) | – | –
15 | COCCS(=O)(=O)c1ncc(CN2CCCCO2)n1Cc1ccccc1 | – | – | inactive
16 | CCOc1ccccc1NC(=O)CC[C@H]1NC(=O)c2ccccc2NC1=O | 1.93% (inactive) | – | –

Row | Structure (SMILES) | activity change, negative = cytotoxicity | Potency | outcome
17 | Cc1noc(C)c1S(=O)(=O)N[C@@H]1C[C@H](Cn2cc(C3CC3)nn2)[C@@H](O)[C@H]1O | – | – | inactive
18 | CNC(=O)c1cc[nH]c1C1CCCN(C(=O)Cc2c[nH]c3ccccc23)C1 (configuration not stated) | 3.91% (inactive) | – | –
19 | COc1cccc(Nc2n[nH]c(C(O)c3cccc(C(F)(F)F)c3)n2)c1 (configuration not stated) | – | 79.4 µM (active) | –
20 | CCCN(CC1CCOC1)S(=O)(=O)c1ccccc1Cl (configuration not stated) | -22.3% (inactive) | – | –
21 | O=C(NC1CC1)c1ccc(N2CC3CC(C2)[C@H]2CCCC(=O)N2C3)nc1 (some centres not stated) | -6.11% (inactive) | – | –
22 | CC1=C[C@@H](CNC(=O)CC2(CC(=O)O)CCCC2)[C@H](C(C)C)C[C@H]1Cc1nc2c(C)cccc2[nH]1 | -24.7% (inactive) | – | –
23 | COc1cccc(-c2cc(C(=O)N3CCN(C(C)=O)CC3)c3cnn(C)c3n2)c1 | -18.6% (inactive) | – | –
24 | CC1=C[C@@H](CNC(C)C)[C@H](C(C)C)C[C@H]1Cc1nnc(-c2ccc(C)cc2)o1 | – | 70.8 µM (active) | –
25 | CNC(=O)[C@@H](Cc1ccccc1)N1CCC[C@H]1C(=O)NCC1CC1 | -15% [at 172 µM] (inactive) | – | –
26 | O=C1CCCCCN1C1CCN(Cc2ccc(C(F)(F)F)cc2)CC1 | – | 31.6 µM (active) | –
27 | CCC(C)NC(=O)N1CCC(CCOC)(NS(C)(=O)=O)CC1 (configuration not stated) | – | – | inactive
28 | Cc1nc(CCNC(=O)NC2CCCC2)no1 | 0.591% (inactive) | – | –
29 | Cc1ccccc1C(=O)N1C(C(=O)NCC2CCCO2)COC12CCN(C(=O)c1cccs1)CC2 (configuration not stated) | -23.6% (inactive) | – | –
30 | CC(C)S(=O)(=O)N1CCC(N2CC(OCC3CC3)C23CCCCC3)CC1 (configuration not stated) | -25.7% (inactive) | – | –
31 | Cc1ccc(Cl)cc1NC(=O)CN1C(=O)NC(c2ccc(Cl)cc2)C2=C1COC2=O (configuration not stated) | – | 12.6 µM (active) | –
32 | Cc1nc(C)c(C(=O)N2CCC3(CC2)CC(N2CCCC2)CCO3)s1 (configuration not stated) | 0.51% (inactive) | – | –
